# High-throughput results deposited in PubChem BioAssay by National Center for Advancing Translational Sciences (NCATS).
# The list is not random: actives were taken first. Their share in the collection is about 19%.
# TGFb inhibitor – inhibitors of TGF-b signaling; HepG2 CAGA-GFP TGF-b/SMAD3 reporter, GFP fluorescence, 18 h; TGF-beta stimulated, 500 pg/mL final; Potency, µM (series often up to 46.1 µM), actives largely listed as inhibitors; 410,000 compounds, 1.2% hits; further: nearly all actives have a fitted effect of over 65% in size
#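 Using HEPG2 CAGA-GFP reporter cells at 1000 cells/well, we pinned test compounds, stimulated with recombinant TGF-beta (500 pg/mL final) and measured total well GFP after 18 h.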
# TDP1 cell CPT – growth inhibition of DT40 Tdp1-/-;hTDP1 cells with camptothecin (screen for TDP1 inhibitors); Potency, µM (titrated, usually from 46.2 µM), most hits filed as inhibitors; chicken DT40 Tdp1-/-;hTDP1 cells + 20 nM CPT, ATP luminescence, 48 h; 420,000 compounds, 12% hits; further: nearly all actives have a fitted effect of over 55% in size
#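 Chicken DT40 Tdp1-/- cells stably complemented with human TDP1 were seeded at 400 cells/well in medium containing 20 nM camptothecin, exposed to pin-transferred compounds, and grown at 37 °C for at least 48 hr. Viability was read as ATP luminescence.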
# TDP1 cell noCPT – qHTS for Inhibitors of human tyrosyl-DNA phosphodiesterase 1 (TDP1): qHTS in cells in absence of CPT; DT40 Tdp1-/- hTDP1 cells, no CPT, ATP luminescence, 48 h; Potency, µM (highest dose often 46.2 µM), hits mostly inhibitors; 420,000 compounds, 15% hits; AID 686978, 2013; further: nearly all actives have a fitted effect of over 55% in size
#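 Camptothecin absent (DMSO only). Human TDP1-complemented DT40 knockout cells, 400 cells/well, 37 °C for minimum 48 hr; ATP measured via CellTiter-Glo, 30 min dark incubation, luminescence.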
# HepG2 viability – counter-screen for TGF-b inhibitors: cytotoxicity in HepG2 cells; HepG2 CAGA-GFP viability, ATP luminescence, 18 h; Potency, µM (titrated, usually from 46.1 µM), actives largely listed as cytotoxic; 410,000 compounds, 0.76% hits
#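 HepG2 CAGA-GFP cells (1000/well, DMEM with 1% FBS) received compound, then TGF-beta at 500 pg/mL final, and were incubated 18 hours at 37 degrees C. Viability was read by CellTiter-Glo luminescence. Media-only wells were set as complete cell-killing and DMSO as no toxicity.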
# S-ASM inh – human S-ASM enzyme inhibition; 340,000 compounds, 0.006% hits; P17405; Potency, µM (series often up to 57.5 µM), usual class: inhibitors; placental ASM, HMU-PC fluorogenic substrate, 60 min
# Target sequence (P17405 47-631 limits assumed): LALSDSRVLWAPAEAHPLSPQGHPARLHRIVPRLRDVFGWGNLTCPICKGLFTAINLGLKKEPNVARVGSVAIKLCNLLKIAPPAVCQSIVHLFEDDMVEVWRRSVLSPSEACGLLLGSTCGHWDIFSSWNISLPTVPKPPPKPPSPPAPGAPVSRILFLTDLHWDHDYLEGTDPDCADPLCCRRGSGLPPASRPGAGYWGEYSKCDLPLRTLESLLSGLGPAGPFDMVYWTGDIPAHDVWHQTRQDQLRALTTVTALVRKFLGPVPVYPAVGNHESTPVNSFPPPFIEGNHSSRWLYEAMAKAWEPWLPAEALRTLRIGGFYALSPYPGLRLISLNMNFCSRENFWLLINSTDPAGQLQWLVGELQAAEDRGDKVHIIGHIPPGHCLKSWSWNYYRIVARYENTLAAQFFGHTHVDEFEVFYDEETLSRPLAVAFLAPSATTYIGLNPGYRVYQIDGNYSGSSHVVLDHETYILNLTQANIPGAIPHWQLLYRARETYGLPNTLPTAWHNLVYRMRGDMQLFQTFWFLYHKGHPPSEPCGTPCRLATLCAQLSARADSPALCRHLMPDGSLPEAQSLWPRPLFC
#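 Human placenta-derived ASM enzyme was preincubated with compound for 10 minutes at room temperature, then given fluorogenic substrate HMU-PC0 (9 uM final) for 60 minutes at 37 °C; a pH 10 stop preceded fluorescence reading at Ex 386/Em 447 nm.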
# IL1B secr inh – inflammasome signaling inhibition, IL-1 beta readout; activity change, % at 57.5 µM; 360,000 compounds, 4.7% hits; AID 743279; THP-1 LPS/ATP IL-1B secretion, AlphaLISA, 16 h; active compounds read low; in the data active means activity change below about -50%; inconclusive means mostly about -30% to -49%
#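 Secreted IL-1B measured by AlphaLISA bead assay after 16 h compound exposure of THP-1 cells; compounds (final up to 57.5 uM) added 1 h before LPS (250 ng/mL) and ATP (1.25 mM) stimulation; lower signal means less secretion.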
# A number is an active result; – = inactive; ? = inconclusive; · = not tested or not shown. Unless noted, the call rests on the fitted dose curve; in most records, active means well fitted curve in the direction sought with a large enough effect; inconclusive means small, poorly fitted or top-dose-only effect, or another doubt; inactive means no such curve, though single readings can be large; an effect the other way counts as inactive or inconclusive.
SMILES,TGFb inhibitor,TDP1 cell CPT,TDP1 cell noCPT,HepG2 viability,S-ASM inh,IL1B secr inh
CCOC(=O)N1CCC(NC(=O)c2cnn(-c3ccc(C)cc3)c2C2CCN(C(=O)OC(C)(C)C)CC2)CC1,–,20.6µM,?,–,·,·
COc1ccc(N(Cc2cccs2)C(=O)COc2cccc(Cl)c2)cc1,?,?,?,–,·,·
O=C(Cn1c(SCCOc2ccccc2Cl)nc2ccccc21)N1CCCCC1,–,?,?,–,·,·
COc1ccc(C2/C=C\CN(C(=O)C3CCCC3)CC(=O)N2Cc2ccc(F)cc2)cc1 (configuration not stated),–,20.6µM,?,–,–,–
Cc1ccc(C)c(NC(=S)NC(NC(=O)/C=C/c2ccccc2)C(Cl)(Cl)Cl)c1 (configuration not stated),?,?,23µM,–,–,?
COc1cc2c(cc1OC)-c1cc3nc4ccccc4nc3n1C(C)(C)C2,·,12µM,8.4µM,·,·,·
CCOc1ccc(CNCc2c(C(=O)O)c(C)n(Cc3ccc(F)cc3Cl)c2C)cc1,–,?,13µM,–,·,·
O/C=c1\ccc2cccc3nc(C(F)(F)F)nc1c23,–,10µM,21µM,–,–,–
CC(C)Oc1cccc(C(=O)Nc2ccc3oc(-c4cccc(Cl)c4)nc3c2)c1,–,?,16µM,–,·,·
Cc1c(NC(=O)c2ccc(S(=O)(=O)N3CCOCC3)cc2)cccc1[N+](=O)[O-],–,–,–,–,–,–
CN(C)S(=O)(=O)c1ccc(NC(=O)C2CCCN(C(=O)c3ccc(Cl)cc3)C2)cc1 (configuration not stated),–,?,?,–,–,–
N/C(=N\O)c1cn(Cc2ccccc2Cl)c2ccccc12,–,?,?,–,–,-66
COc1ccc2[nH]cc(C(=O)CN(C)CCc3ccc(OC)c(OC)c3)c2c1,–,18µM,21µM,–,–,–
COCCCNC(=O)C[C@@H]1C[C@@]2(C(=O)OC)CC(C)(C)CC=C2N(Cc2ccccc2)C1=O,·,?,–,·,·,–
COc1ccc(N(CC(=O)NCCSc2ccccc2)S(C)(=O)=O)cc1,–,–,–,–,–,–
CC(C)(C)NC(=O)c1cc(NC(=O)c2cccs2)cc(NC(=O)c2cccs2)c1,?,?,21µM,–,–,–
COc1ccc(CNC(=O)CN2C(=O)COc3ccccc32)c(OC)c1,–,–,–,–,·,·
O=C(CCCc1ccccc1)NC1CC(=O)N(c2ccc(F)cc2)C1 (configuration not stated),–,?,?,–,·,·
COc1ccc(CNC(=O)CN2C(=O)C(c3ccccc3)Oc3cccnc32)cc1 (configuration not stated),–,–,?,–,–,–
COc1cc(/C=N/O)cc(Br)c1OC,–,–,–,–,–,–
COc1ccc(CNC(=O)Cn2nc(C)c3nn(-c4ccc(Cl)cc4)c(C)c3c2=O)cc1,–,–,–,–,·,·
COc1cc(Cl)c(C)cc1NC(=O)CCCN1C(=O)C(c2ccccc2)Oc2cccnc21 (configuration not stated),–,26µM,21µM,–,·,·
Oc1ccc(/C=N/n2c3ccccc3c3ccccc32)cc1,?,?,16µM,–,–,–
CCOC(=O)c1c(C)[nH]c(C)c1C(=O)CSc1nc2ccccc2c(=O)n1-c1ccc(CC)cc1,?,12µM,6.5µM,–,–,–
COC(=O)C1CN(C(=O)C(C)Oc2cccc(C)c2C)c2ccccc2O1 (configuration not stated),–,–,–,–,–,–
COc1ccc(NC(=O)CSc2ncccc2C(=O)OC(C)C)cc1OC,–,11.6µM,11.6µM,–,–,–
